Source: PubChem BioAssay
This is a sample that favours compounds with a hit; in the whole collection about 1.1% have one here.
HTR5A ag ctr – activates human HTR5A in OPRM1-OPRD1 agonist counter-screen. P47898. activation, % at 9.3 µM. AID 504692. HTR5A agonist assay, luminescence, cell-based. 340,000 tested, 0.61% active; in the data active means activation mostly above about 9.5%, no sharp cut-off; inactive means mostly below about 7.6%;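 further: 0% = cells with vehicle only and 100% = reference agonist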
OPRM1-OPRD1 inv – mu-delta opioid heterodimer inverse agonism; 340,000 tested, 0.21% active; P35372+P41143; cell-based MOR-DOR heterodimer luminescence; inhibition, % at 9.3 µM; in the data active means inhibition above about 22%, passing the limit was not always enough;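 further: 0% = cells with DMSO and 100% = wells without cells with DMSO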
Target sequence (P35372 whole entry, looked up): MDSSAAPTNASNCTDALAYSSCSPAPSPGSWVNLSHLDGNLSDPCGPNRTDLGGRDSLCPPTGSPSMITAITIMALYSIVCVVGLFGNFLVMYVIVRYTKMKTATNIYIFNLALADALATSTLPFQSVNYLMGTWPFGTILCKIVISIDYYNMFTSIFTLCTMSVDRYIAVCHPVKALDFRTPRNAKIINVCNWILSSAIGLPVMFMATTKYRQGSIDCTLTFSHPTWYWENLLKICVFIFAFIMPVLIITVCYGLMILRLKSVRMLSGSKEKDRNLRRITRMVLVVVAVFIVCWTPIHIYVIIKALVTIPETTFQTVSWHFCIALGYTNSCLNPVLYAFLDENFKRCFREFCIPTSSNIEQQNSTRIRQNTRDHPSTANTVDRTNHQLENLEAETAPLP
Target sequence (P41143 whole entry, looked up): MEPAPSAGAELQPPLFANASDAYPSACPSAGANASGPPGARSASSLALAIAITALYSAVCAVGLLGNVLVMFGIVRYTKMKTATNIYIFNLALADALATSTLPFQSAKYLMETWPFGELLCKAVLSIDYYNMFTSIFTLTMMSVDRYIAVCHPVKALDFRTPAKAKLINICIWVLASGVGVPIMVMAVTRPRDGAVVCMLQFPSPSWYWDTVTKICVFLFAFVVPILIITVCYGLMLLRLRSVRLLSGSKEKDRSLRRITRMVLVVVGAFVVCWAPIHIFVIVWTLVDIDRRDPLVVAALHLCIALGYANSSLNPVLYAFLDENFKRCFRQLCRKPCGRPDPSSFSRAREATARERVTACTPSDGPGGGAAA
HTR5A inv ctr – counter-screen for OPRM1-OPRD1 inverse agonists: human HTR5A inverse agonism; HTR5A cell line, luminescence; inhibition, % at 9.3 µM; 340,000 tested, 0.083% active; in the data active means inhibition mostly above about 23%, no sharp cut-off; inactive means mostly below about 18%;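 further: 0% = cells with DMSO and 100% = no-cell wells with DMSO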
MOR-DOR ag – OPRM1-OPRD1 heterodimerization agonism; 340,000 tested, 0.3% active; activation, % at 9.3 µM; cells, luminescence; P35372+P41143; AID 504326;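 further: 0% = vehicle-treated cells and 100% = reference agonist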
MOR-DOR ag conf – OPRM1-OPRD1 heterodimer agonism, confirmation; 830 tested, 45% active; cells, MOR-DOR heterodimerization, luminescence complementation; shares compounds with MOR-DOR ag; activation, % at 9.3 µM;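 further: 0% = vehicle-treated cells and 100% = reference agonist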
HTR5A ag ctr2 – activates human HTR5A in OPRM1-OPRD1 agonist counter-screen | HTR5A agonist counterscreen, cell luminescence | AID 504905 | 830 tested, 8% active | shares compounds with MOR-DOR ag | activation, % at 9.3 µM; in the data active means activation above about 17%;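 further: 0% = vehicle-treated cells and 100% = reference agonist response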
The depositor's hits bear a star; i = inactive; / = no result shown. Unless noted, no stated cut-off is given here; in the data, active means activation above about 18%; inactive means the rest.

SMILES	HTR5A ag ctr	OPRM1-OPRD1 inv	HTR5A inv ctr	MOR-DOR ag	MOR-DOR ag conf	HTR5A ag ctr2
O=C1CC(c2ccco2)Sc2ccccc2N1 (centres undefined)	-1	8	4	-2	/	/
CCOC(=O)C1(CC2CCCCO2)CCN(Cc2nc3ccccc3[nH]2)CC1 (centres undefined)	-4	-148	10	29*	27*	3
Cc1oc(-c2ccc(Cl)cc2)nc1CN1CCC(C(=O)N2CCc3ccccc3C2)CC1	0	-12	1	2	/	/
Cc1ccc(Nc2cc(C)nc3c(C)cccc23)cc1	-1	-136	3	29*	15	-1
Cc1cc(/C=C2\SC(=S)N(C)C2=O)c(C)n1-c1ccc(O)cc1	7	-271	0	52*	33*	-2
OCC1(CC2CCCCO2)CCN(Cc2ccccc2-c2ccco2)CC1 (centres undefined)	-1	i	4	96*	136*	3
COc1cccc(/C=C/C(=O)OCC(=O)NC2CC2)c1	-1	4	2	-1	/	/
O=S(=O)(NCc1ccccc1F)c1cccc(S(=O)(=O)N2CCOCC2)c1	2	10	-5	-2	/	/
COC(=O)c1cccc(C23CC4(C2)[C@H](CN(Cc2cccnc2)[C@@H]4c2ccccc2)C3c2ccc(Cl)nc2)c1 (some centres undefined)	-2	-127	-5	23*	29*	0
COc1ccc(C(CNC(=O)c2cccc(S(=O)(=O)NCc3ccccc3)c2)N(C)C)cc1 (centres undefined)	-2	-104	12	20*	15	0
CN(C)C(CNC(=O)c1cccc(S(=O)(=O)Nc2ccc(SC(F)F)cc2)c1)c1ccccc1 (centres undefined)	-2	-150	1	38*	5	1
CCCCn1c(=N)n(CC(O)COc2ccccc2)c2ccccc21 (centres undefined)	1	-3	-30	1	/	/
O=C(Nc1ccccc1C(=O)NC1CC1)c1ccccc1F	1	3	-3	-1	/	/
Cc1ccc(C(=O)c2c(C)oc3c2C(=O)C(=O)c2ccccc2-3)cc1	14*	-170	-30	34*	1	-2
O=C(Nc1cc(Cl)cc(Cl)c1)c1ccc(Cn2c(=O)[nH]c3ccsc3c2=O)cc1	-3	-134	-11	25*	0	0
CC(=O)Nc1c(Br)cc2c(c1Br)Cc1cc(Br)ccc1-2	-1	-176	3	34*	19*	6
O=C(CCl)N(c1ccccc1)c1c[nH]c2ccccc12	40*	-195	-103	39*	/	/
CCc1ccc(N2CC(C(=O)OCC(=O)Nc3ccc(C#N)cc3)CC2=O)cc1 (centres undefined)	2	3	-5	-1	/	/
Cc1ccc(CSc2cc(C)[nH]c(=O)n2)cc1	0	6	-1	-1	/	/
CNC[C@H](CC1CCCCC1)NC[C@H](Cc1ccccc1)NCCC12CC3CC(CC(C3)C1)C2	0	i	-60	95*	164*	39*
COc1cc2c(cc1NC(=O)C(C)Sc1ccc(NC(C)=O)cc1)oc1ccccc12 (centres undefined)	2	-114	-8	20*	0	-1
Cc1ccc(C)c(C(C)NC(=O)Cc2cccs2)c1 (centres undefined)	2	11	-12	-2	/	/
CCc1c(N)nc(N)nc1Nc1ccccc1C	-3	-105	13	21*	1	5
N=c1n(Cc2ccccc2)c2ccccc2n1CC(O)COc1ccccc1 (centres undefined)	-2	-225	7	43*	0	-7
COc1ccc(NC(=O)CN(C)CC(=O)Nc2ccc3c(c2)CCC3)cc1	-2	11	-10	-2	/	/
SMILES	HTR5A ag ctr	OPRM1-OPRD1 inv	HTR5A inv ctr	MOR-DOR ag	MOR-DOR ag conf	HTR5A ag ctr2
Cc1ccc2nc(-c3ccccc3)cc(C(=O)NCC(c3ccco3)N(C)C)c2c1 (centres undefined)	-5	-228	13	36*	1	-3
COc1ccc(NC(=O)c2ccc3ccccc3n2)cc1S(=O)(=O)N1CCCCC1	2	10	-18	-2	/	/
CCOc1ccc(CNC(=O)Cn2nc(C)c3c(C)n(-c4ccc(C)cc4)nc3c2=O)cc1	0	1	-3	0	/	/
COc1cc(OC)cc(C(=O)NC(C(=O)N2CCc3ccccc3C2)C(C)C)c1 (centres undefined)	-6	9	16	-2	/	/
CC/C(=N\NC(=O)c1ccc(CN(C)S(=O)(=O)c2ccc(C)cc2)cc1)c1ccc(OC(F)F)cc1	0	-165	-6	31*	1	1
O=C(CSC(=S)N1CCCC1)NCCc1ccccc1	7	10	-12	-2	/	/
COc1ccc(S(=O)(=O)N2CCOCC2)cc1NS(=O)(=O)c1ccc(F)c(F)c1	0	9	-1	-2	/	/
CC(C)NC(=O)c1ccc(COc2cc(Cl)ccc2Cl)o1	4	1	-16	0	/	/
COc1ccc(OC)c(N(CC(=O)Nc2cccnc2)S(=O)(=O)c2ccc(C)cc2)c1	5	-368	-9	65*	47*	0
O=C(Cc1ccc([N+](=O)[O-])cc1)N1N=C(C2CC2)CC1(O)C(F)(F)F (centres undefined)	0	-8	-1	1	/	/
Cc1ccccc1N(CC(=O)N/N=C/c1ccc(F)cc1)C(=O)c1ccccc1	8	-158	-12	30*	46*	2
COC(=O)C1=C(C)N(Cc2ccccc2)C(=NCc2cccc(C(F)(F)F)c2)N[C@H]1c1cccc(F)c1	4	-126	-10	23*	1	21*
CC(C)C(c1nnnn1Cc1ccc(F)cc1)N1CCC(C(N)=O)CC1 (centres undefined)	-2	5	7	-1	/	/
CCN(CC)S(=O)(=O)c1ccc(C(=O)OCCN2C(=O)c3cccc4c(N5CCOCC5)ccc(c34)C2=O)cc1	2	22	-6	-4	/	/
COc1cccc(CC2(CO)CCCN(Cc3ccccc3-c3ccco3)C2)c1 (centres undefined)	-1	i	-29	97*	128*	1
CCc1ccccc1NC(=O)COc1cccc2ccc(C)nc12	2	13	-20	-3	/	/
Cc1ccc2nc(Cl)c3cc(C(=O)N(CCN(C)C)Cc4ccco4)sc3c2c1	-1	-156	3	32*	1	3
O=C(c1cc(F)c(F)cc1Cl)N1CCCc2ccccc21	-3	7	8	-1	/	/
CCOC(=O)CN1C(=O)/C(=C/c2c(F)cccc2Cl)Oc2ccccc21	-2	-6	9	1	/	/
CCOc1ccc(NC(=O)NCCN2CCN(c3cccc(C)c3C)CC2)cc1	11*	-16	-43	3	/	/
CSc1ccccc1C(=O)NCC(c1ccco1)N(C)C (centres undefined)	8	5	-24	-1	/	/
O=C(NNC(=O)c1ccccc1-c1ccccc1C(=O)O)c1ccccc1	-2	7	5	-1	/	/
COc1ccc(C(CNC(=O)/C=C/c2c(Cl)nc3ccccn23)N(C)C)cc1 (centres undefined)	-1	-298	2	63*	66*	0
